Out of some 2,100 compounds screened, about 670 (32%) were called active. Not shown: some 50% with an inconclusive outcome. Calls follow the shape of the dose curve; as a rule, active = well fitted inhibition curve with a large enough effect; inconclusive = small, poorly fitted or top-dose-only effect; inactive = no such curve, though single readings can be large or run the other way. Some of the results follow.
Assay: CMV-Luciferase Counterscreen for Inhibitors of ATXN expression; also: nearly all actives have a fitted effect of over 55% in size
Conditions: HEK-293 CMV-luciferase reporter, luminescence, 24 h; series mostly up to 57.5 µM; activity change, negative = inhibition: at the top concentration
For `O=C(NCc1ccco1)c1nc2c(nnn2Cc2ccccc2Cl)c(=O)[nH]1`, the Potency was 1.58 µM (active).
With `Cc1nnc(SCC(N)=O)n1CC1CCCO1` (configuration not stated) the “activity change, negative = inhibition” value was -6.37% (inactive).
In the case of `CC1CCN(Cc2c(C(=O)N/N=C/c3cc(Cl)ccc3O)nnn2-c2nonc2N)CC1`, the Potency is reported as 0.562 µM (active).
With `NC(Cc1ccc(C(F)(F)F)cc1)c1csc(Nc2nccc(C(F)(F)F)n2)n1` (configuration not stated) the activity change, negative = inhibition was -10.1% [at 11.4 µM] (inactive).
For `S=C(Nc1cc(Cl)ccc1Oc1ccccc1)N1CCN(c2ccccn2)CC1`, the Potency was 17.8 µM (active).
For `COc1ccc(CC(=O)Nc2nc(-c3ccc(F)c(F)c3)cs2)cc1OC`, the Potency was 6.31 µM (active).
With `O=C(CCSc1nc2ccccc2s1)N/N=C/c1c(O)ccc2ccccc12` the Potency was 7.94 µM (active).
For `COc1ccc(C2CC(c3cccc(C(F)(F)F)c3)=NN2c2ccc(S(N)(=O)=O)cc2)cc1` (configuration not stated), the activity change, negative = inhibition was -28.1% [at 11.4 µM] (inactive).
With `COc1ccccc1C(=O)Nc1nc(-c2ccc(S(=O)(=O)N3CCOCC3)cc2)cs1` the Potency was 1.58 µM (active).
With `COc1cc(/C=C/C(=O)c2ccc(C)c([N+](=O)[O-])c2)cc(OC)c1O` the “activity change, negative = inhibition” value was -13.8% (inactive).
In the case of `Cc1cc(C)c2nc(NNC(=O)c3cc(-c4cccs4)nc4ccccc34)sc2c1`, the Potency is reported as 2.82 µM (active).
For `CCN1CCN(c2ccc(S(=O)(=O)N3CCCCC3)cc2NC(=O)/C=C/c2ccc([N+](=O)[O-])cc2)CC1`, the activity change, negative = inhibition was -17.9% [at 11.4 µM] (inactive).
With `Cc1ccc(-c2cc(C(=O)N/N=C/c3ccccc3O)n[nH]2)o1` the Potency was 15.8 µM (active).
In the case of `COc1cccc(/C=N/NC(=O)CSCC(=O)Nc2ccccc2)c1O`, the Potency is reported as 1.26 µM (active).
In the case of `CN(CC(=O)Nc1ccc(Cl)c(C(F)(F)F)c1)C(=O)c1cccnc1Sc1ccccc1`, the “activity change, negative = inhibition” value is reported as -21.5% (inactive).
With `CC(=O)NC(c1cccs1)c1cc([N+](=O)[O-])c2cccnc2c1O` (configuration not stated) the Potency was 10 µM (active).
With `CC1CCN(Cc2c(C(=O)N/N=C/c3ccccc3O)nnn2-c2nonc2N)CC1` the Potency was 1.58 µM (active).
In the case of `O=c1nc(N/N=C/c2ccccn2)cn[nH]1`, the Potency is reported as 14.1 µM (active).
For `CC[n+]1c(/C=C/c2c[nH]c3ccccc23)ccc2cc(C)ccc21`, the Potency was 35.5 µM (active).
With `O=C(N/N=C/c1cc([N+](=O)[O-])ccc1O)c1cccc(N2CCCC2=O)c1` the Potency was 7.94 µM (active).
With `CCCCOc1ccc(C(=O)NNC(=O)c2cnccn2)cc1OC` the Potency was 10 µM (active).
With `Nc1nc(NCCCN2CCOCC2)nc(Nc2cccc(Cl)c2)c1[N+](=O)[O-]` the activity change, negative = inhibition was -21.5% [at 11.4 µM] (inactive).
With `COc1ccc(NC(=S)N(CCCN2CCOCC2)Cc2cn(C)c3ccccc23)cc1` the “activity change, negative = inhibition” value was -15.1% (inactive).
For `COc1ccc(Cc2nnc(N/N=C/c3ccc(O)cc3)[nH]c2=O)cc1OC`, the Potency was 0.891 µM (active).
With `CCc1ccc(-c2csc(NC(=O)C3CC(=O)N(c4ccc5c(c4)OCCO5)C3)n2)cc1` (configuration not stated) the Potency was 10 µM (active).
In the case of `Cc1ccc(-n2ncc(C(=O)Nc3ccc(Cl)cc3)c2C2CCNCC2)cc1C`, the “activity change, negative = inhibition” value is reported as -12.6% (inactive).
In the case of `CC(=NNC(=O)c1ccncc1)c1ccc(O)cc1O`, the Potency is reported as 11.2 µM (active).
For `Cc1cccc(OCC(=O)NCC(=O)N/N=C/c2cc(Br)cc(Br)c2O)c1`, the Potency was 5.01 µM (active).
With `C[C@@H]1CN([C@H](C)CO)S(=O)(=O)c2ccc(-c3ccc(C#N)cc3)cc2O[C@H]1CN(C)C(=O)Nc1cc(F)ccc1F` the Potency was 12.6 µM (active).
With `COc1ccc(S(=O)(=O)N(C)C)cc1NC(=O)C1CCN(c2ncnc3sc(C)c(C)c23)CC1` the Potency was 10 µM (active).
For `O=C(NCc1ccco1)/C(=C/c1cccc(C(F)(F)F)c1)c1nc2ccccc2[nH]1`, the activity change, negative = inhibition was -12% [at 11.4 µM] (inactive).
In the case of `c1ccc(-c2cccc(-c3ccccn3)n2)nc1`, the activity change, negative = inhibition is reported as 72.5% [at 11.4 µM] (inactive).
With `O=C(Nc1nnc(-c2ccc(F)cc2)o1)c1cc(Cl)sc1Cl` the Potency was 10 µM (active).
In the case of `Nc1ccc2c(c1)OC1(CCCC1)O2`, the activity change, negative = inhibition is reported as -27.3% [at 11.4 µM] (inactive).
For `Cc1cc2c(N=O)c(NO)ccc2[nH]1`, the Potency was 10 µM (active).
For `COc1ccccc1C(=O)NNC(=S)NC(=O)c1ccco1`, the Potency was 7.94 µM (active).
With `CN(C)CCCN(C(=O)c1ccco1)c1nc2cc3c(cc2s1)OCO3` the “activity change, negative = inhibition” value was 2.59% (inactive).
With `CCn1cc(C(=O)NCCCN2CCCC(C)C2)c(=O)c2cc(S(=O)(=O)N3CCc4ccccc4C3)ccc21` (configuration not stated) the “activity change, negative = inhibition” value was -12.8% (inactive).
With `CC(=O)c1cccc(-c2csc3ncnc(Sc4nnnn4C)c23)c1` the Potency was 8.91 µM (active).
In the case of `CN(CC(=O)NCc1ccc(F)cc1)CC(=O)Nc1ccc(Cl)c(C(F)(F)F)c1`, the Potency is reported as 17.8 µM (active).
In the case of `Cc1ccc(OCC(=O)N/N=C/c2cccc3cccnc23)cc1`, the Potency is reported as 20 µM (active).
With `O=C(Nc1ccc(Cl)c([N+](=O)[O-])c1)c1ccc(NCCCN2CCOCC2)c([N+](=O)[O-])c1` the “activity change, negative = inhibition” value was 1.7% (inactive).
In the case of `O=C(N/N=C(\c1ccccc1)c1ccccn1)c1ccccc1Cl`, the Potency is reported as 3.98 µM (active).
For `COc1cc(C(=O)N/N=C(\c2ccccc2)c2ccccn2)cc(OC)c1OC`, the Potency was 0.398 µM (active).
For `CCN(CC)CCCNc1nc2ccccc2c2nc(-c3ccncc3)nn12`, the Potency was 12.6 µM (active).
For `CCOc1ccccc1C(=O)Nc1ccc2nc(N3CCN(c4ncccn4)CC3)cc(C)c2c1`, the Potency was 11.2 µM (active).
With `Cc1ccc(/C=N/Nc2ccnc3cc(Cl)ccc23)c(C)c1` the Potency was 14.1 µM (active).
In the case of `O=C1Nc2c(Br)cc(Br)c3cccc1c23`, the “activity change, negative = inhibition” value is reported as -4.4% (inactive).
In the case of `NS(=O)(=O)c1ccc(CCNC(=O)c2cc(-c3ccccn3)nc3ccc(Br)cc23)cc1`, the “activity change, negative = inhibition” value is reported as -21.8% (inactive).
In the case of `COc1ccc(N2CCN(c3ccnc4cc(Cl)ccc34)CC2)cc1`, the Potency is reported as 3.98 µM (active).
For `COc1ccc(-c2cc(NC=O)c3ncc(-c4cccc(C(=O)NCCN(C)C)c4)n3c2)cc1`, the “activity change, negative = inhibition” value was -9.37% (inactive).
For `COc1ccc2oc(/C=C/N(C)C)c(C(=O)c3ccc(Cl)cc3)c2c1`, the Potency was 12.6 µM (active).
In the case of `COc1ccc(Nc2nc(N3CCCC3)c3ccccc3n2)cc1`, the Potency is reported as 10 µM (active).
In the case of `Cc1ccccc1OCC(=O)N/N=C/c1cccc2cccnc12`, the Potency is reported as 15.8 µM (active).
In the case of `CCn1c(C)cc(C(=O)CN2C(=O)c3ccccc3S2(=O)=O)c1C`, the Potency is reported as 0.398 µM (active).
With `CN1OC[C@@H]2CN[C@H](c3ccc(-c4cc5ccccc5o4)cc3)C[C@@H]21` the Potency was 0.0794 µM (active).
With `CN1CCC[C@H]1CCNc1ccc2c(=O)c3ccccc3n(C)c2c1` the “activity change, negative = inhibition” value was 8.82% (inactive).

Source: PubChem BioAssay AID1745847 (National Center for Advancing Translational Sciences (NCATS), 2022)
% is scaled to controls: 0 for no effect and ±100 for the full control effect; potency is read from the fitted curve at half-maximal effect.
